Laboratory results taken from PubChem BioAssay (NCI).
This is part of a sample that, as a whole, favours compounds with a hit. Of some 83,000 tested, about 20% had one in any assay.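 Treatment: one concentration, 48 hours, 96-well format. Scoring: percent growth, with anything below 10 considered active.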 Unmarked numbers belong to inactive results. Activity calls are given as the source filed them.

Tested on: CAKI-1 renal
Assay: NCI-60 one-dose screen, 48 h (100 = growth as untreated, 0 = no growth, -100 = all killed)
Conditions: 10 µM unless noted
Experimental: Growth inhibition of the CAKI-1 human tumor cell line is measured as a screen for anti-cancer activity. Cells are grown in 96 well plates and exposed to the test compound for 48 hours. Compounds are tested at a single concentration, which is 10^-5 M for most compounds. The reported endpoint is percent growth (GI% or GIPRCNT), where numbers from 0 - 100% represent growth inhibition, and numbers from -100% - 0 represent cell death. For example, a value of 40 represents 60% growth inhibition. A value of 0 means no net growth occurred over the course of the experiment. A value of -40 indicates 40% of cells at the beginning of the experiment died by the end of the experiment. A value of -100 means all cells are dead at the end of the experiment.
NCI-60 Human Tumor Cell Lines Screen was performed using the standard one-dose NCI protocol, which is described in more detail at https://dtp.cancer.gov/discovery_development/nci-60/default.htm.
Compounds with GIPRCNT values below 10 were considered active. Activity score was based on GIPRCNT using the following formula: […]
Score is 0 for GIPRCNT values of 100 or above, 50 for GIPRCNT values of 0, and 100 for GIPRCNT values of -100.

**Q.** With C[C@]12CC[C@H]3[C@@H](CC[C@]4(O)C[C@@H](O[C@@H]5O[C@H](CO)[C@@H](O[C@@H]6OC[C@@H](O)[C@H](O)[C@H]6O)[C@H](O)[C@H]5O)CC[C@]34C=O)[C@@]1(O)CC[C@@H]2C1=CC(=O)OC1 as the compound, how does the growth read?
**A.** Its growth is -5.08% (active).

**Q.** CNCc1cccnc1 was tested. Which growth did it give?
**A.** Its growth is 92%.

**Q.** Which growth does the source give for CCOc1ccccc1C(=O)OCC(Cl)(Cl)Cl here?
**A.** Its growth is 98.7%.

**Q.** With Clc1ccc(COC(Cn2ccnc2)c2ccc(Cl)cc2Cl)cc1 (stereo not given) as the compound, how does the growth read?
**A.** The growth was 21.4%.

**Q.** Which growth does the source give for O=C(CCl)c1ccc([N+](=O)[O-])o1 here?
**A.** The growth was -95.1% (active).

**Q.** For OCCCCCNC1CCCCC1, which growth is on record?
**A.** The growth was 101%.

**Q.** With COC(=O)[C@H](C[C@H](Cc1ccccc1)NC(=O)c1csc([C@@H](C[C@H](C(C)C)N(C)C(=O)[C@@H](NC(=O)[C@H]2CCCCN2C)C(C)C)OC(C)=O)n1)NC(=O)OCc1ccccc1 as the compound, how does the growth read?
**A.** Its growth is 34.9% [8.5 µM].

**Q.** How did the growth turn out when COc1cccc2c1c(C(=O)C(=O)Nc1ccn[nH]1)cn2Cc1ccc(F)cc1 was run?
**A.** Its growth is 46.7%.

**Q.** With COc1ccc(-n2c(C)nc3cc(OC)c(OC)cc3c2=O)cc1OC as the compound, how does the growth read?
**A.** Its growth is 97.3%.

**Q.** Which growth does the source give for CC(=O)O[C@H]1C(=O)[C@@]2(C)[C@H]([C@H](OC(=O)c3ccccc3)[C@]3(O)C[C@H](OC(=O)[C@H](OC(=O)OCC4COC(C)(C)O4)[C@@H](NC(=O)c4ccccc4)c4ccccc4)C(C)=C1C3(C)C)[C@]1(OC(C)=O)CO[C@@H]1C[C@@H]2O (stereo not given in full) here?
**A.** The growth was 37.5%.

**Q.** C[C@]12CCc3nc(Nc4ccccc4F)sc3C1=CC[C@@H]1[C@@H]2CC[C@]2(C)C(=O)CC[C@@H]12 was tested. Which growth did it give?
**A.** The growth was 65.4%.

**Q.** How did the growth turn out when COc1cc(C=Nc2cccc(Br)c2)ccc1N(CCCl)CCCl was run?
**A.** The growth was 5.9% (active).

**Q.** With C=C(C)[C@@]12OC3(/C=C/C=C/CCCCC)O[C@@H]1[C@@H]1[C@@H]4O[C@]4(CO)[C@@H](O)[C@]4(O)C(=O)C(C)=C[C@H]4[C@@]1(O3)[C@H](C)[C@H]2OC(=O)c1ccccc1 as the compound, how does the growth read?
**A.** Its growth is 69.8%.

**Q.** How did the growth turn out when Clc1ccc(N2COOC3(OOC2)C2CC4CC(C2)CC3C4)cc1 was run?
**A.** Its growth is 52.3%.

**Q.** For CC[C@H](C)[C@H](NC(=O)C12CC(NC(C)=O)(C1)C2)C(=O)N(C)[C@H](C[C@@H](OC(C)=O)c1nc(C(=O)N[C@@H](Cc2ccccc2)C[C@H](C)C(=O)OC)cs1)C(C)C, which growth is on record?
**A.** Its growth is 63.5%.

**Q.** With COC(=O)[C@H](Cc1c[nH]c2ccccc12)NC(=O)[C@@H](OC)[C@@H]1Cc2cc3cc(OC4CC(OC5CC(O)C(O)C(C)O5)C(O)C(C)O4)c(C)c(O)c3c(O)c2C(=O)[C@H]1OC1CC(OC2CC(OC3CC(C)(O)C(O)C(C)O3)C(O)C(C)O2)C(O)C(C)O1 (stereo not given in full) as the compound, how does the growth read?
**A.** Its growth is 19.5%.

**Q.** Cc1cc(N(CCCl)CCCl)ccc1/C=N\NC(=O)c1ccncc1 was tested. Which growth did it give?
**A.** The growth was 33.2%.

**Q.** Which growth does the source give for COc1ccc(/C=C\c2cc(OC)c(OC)c(OC)c2)c(NS(=O)(=O)c2ccc(Cl)cc2)c1O here?
**A.** Its growth is 28.1%.

**Q.** How did the growth turn out when CC[C@@H]1[C@@H](C)O[C@@](O)([C@@H](C)[C@H](O)[C@H](C)[C@H]2OC(=O)/C=C/C=C/[C@H](C)[C@@H]([C@@H](C)[C@@H](O)[C@H](C)[C@@]3(O)C[C@@H](O[C@H]4C[C@@H](O)[C@H](O)C(C)O4)[C@H](CC)[C@@H](C)O3)OC(=O)/C=C/C=C/[C@@H]2C)C[C@H]1O[C@@H]1C[C@@H](O)[C@H](O)C(C)O1 (stereo not given in full) was run?
**A.** The growth was -98.4% (active).

**Q.** With CCC(O)(CN)c1ccccc1 (stereo not given) as the compound, how does the growth read?
**A.** Its growth is 96.3%.

**Q.** For CCCCCCCCCCCCCCCCCCOc1ccccc1COP(=O)(O)OOCC[N+](C)(C)C, which growth is on record?
**A.** The growth was 1.63% (active).

**Q.** Which growth does the source give for Cc1cc(C)cc(Nc2nc3c(s2)CC[C@@]2(C)C3=CC[C@@H]3[C@@H]2CC[C@]2(C)C(=O)CC[C@@H]32)c1 here?
**A.** The growth was 47.4%.

**Q.** For COc1ccc(C2=CC(c3ccc(OC)c(OC)c3)c3c(c4ccccc4oc3=O)O2)cc1OC (stereo not given), which growth is on record?
**A.** The growth was 7.77% (active).

**Q.** With COc1cc2c(c(OC)c1OC)-c1ccc([O-])c(=O)cc1[C@@H](NC(C)=O)CC2.COc1cc2c(c(OC)c1OC)-c1ccc([O-])c(=O)cc1[C@@H](NC(C)=O)CC2.[Cu+2] as the compound, how does the growth read?
**A.** The growth was 34.1%.

**Q.** CC12CCC3C(C=CC4=C(N)C(=O)CCC43C)C1CCC2=O (stereo not given) was tested. Which growth did it give?
**A.** Its growth is 84.1%.

**Q.** How did the growth turn out when O=C([O][Hg][CH2]C1COCC([CH2][Hg][O]C(=O)c2ccccc2)O1)c1ccccc1 (stereo not given) was run?
**A.** Its growth is 57.2%.

**Q.** For CC(C)=CCc1c(O)c(C(=O)CC(C)C)c(O)c2c(-c3ccccc3)cc(=O)oc12, which growth is on record?
**A.** The growth was 52.4%.

**Q.** COc1ccc(C2=N[C@@H](Cc3ccccc3)C(=O)Nc3ccsc32)cc1 was tested. Which growth did it give?
**A.** The growth was 50.7%.

**Q.** With Cc1ccc(C(Cc2ccccc2)NCCO)cc1 (stereo not given) as the compound, how does the growth read?
**A.** The growth was 98%.

**Q.** Which growth does the source give for N#C[Se]Cc1cc(-c2ccccc2)n(-c2ccc(S(N)(=O)=O)cc2)n1 here?
**A.** The growth was 0.316% (active).

**Q.** For Oc1ccc2c3c1OC1[C@@H](O)CC[C@@]4(O)[C@@H](C2)N(CC2CCC2)CC[C@]314 (stereo not given in full), which growth is on record?
**A.** The growth was 94%.

**Q.** How did the growth turn out when ClCCN(CCCl)c1ccc(OCc2ccccc2)cc1 was run?
**A.** Its growth is 11.4%.

**Q.** Which growth does the source give for CC(=O)/C=C/c1ccc2c(c1)OCO2 here?
**A.** The growth was 91.5%.

**Q.** O=C(CC1(O)C(=O)N(Cc2ccccc2)c2ccccc21)c1ccc(C(=O)NCC2CCC3(CC2)OOC2(CCCCC2)OO3)cc1 (stereo not given) was tested. Which growth did it give?
**A.** The growth was -90.4% (active).

**Q.** With O=C(N/N=C\c1ccc(N(CCCl)CCCl)cc1Cl)c1cccnc1 as the compound, how does the growth read?
**A.** The growth was 69.3%.

**Q.** With Fc1cccc(NCOOC2(OOCNc3cccc(F)c3)CCCCC2)c1 as the compound, how does the growth read?
**A.** The growth was 52.3%.

**Q.** Which growth does the source give for COC(=O)C12CC(NC(=O)c3csc([C@@H](C[C@H](C(C)C)N(C)C(=O)[C@@H](NC(=O)[C@H]4CCCCN4C)C4CC4)OC(C)=O)n3)(C1)C2 here?
**A.** Its growth is 38.6%.

**Q.** With CC[C@]12C=CCN3CC[C@@]4(c5ccc(OC)cc5N(C)[C@H]4[C@@](O)(C(=O)OC)[C@@H]1OC(=O)CCCC[P+](c1ccccc1)(c1ccccc1)c1ccccc1)[C@@H]32 as the compound, how does the growth read?
**A.** Its growth is 85.9%.

**Q.** With Clc1cccc(NCOOC2(OOCNc3cccc(Cl)c3)CCCCCC2)c1 as the compound, how does the growth read?
**A.** Its growth is 36%.

**Q.** With CC(C)(C)C(=O)OCOP(=O)(OCOC(=O)C(C)(C)C)C1CCCN(O)C1=O (stereo not given) as the compound, how does the growth read?
**A.** The growth was 5.9% (active).
